The record followed here is ChEMBL document CHEMBL1961873, “Compounds: GSK PKIS; Assays: Nanosyn kinase panel” (2012).

By inhibition is commonly meant the drop in the measured response relative to a control, in per cent.

For assay [1], the system named is Proto-oncogene tyrosine-protein kinase receptor Ret (Homo sapiens), P07949 [Y791F]. The conditions noted are these: at 1 µM.
In assay [2] the target is Macrophage-stimulating protein receptor (Homo sapiens) (UniProt Q04912). The conditions noted are these: at 0.1 µM.
Chain of Macrophage-stimulating protein receptor (Homo sapiens) (Q04912 25-304 limits assumed): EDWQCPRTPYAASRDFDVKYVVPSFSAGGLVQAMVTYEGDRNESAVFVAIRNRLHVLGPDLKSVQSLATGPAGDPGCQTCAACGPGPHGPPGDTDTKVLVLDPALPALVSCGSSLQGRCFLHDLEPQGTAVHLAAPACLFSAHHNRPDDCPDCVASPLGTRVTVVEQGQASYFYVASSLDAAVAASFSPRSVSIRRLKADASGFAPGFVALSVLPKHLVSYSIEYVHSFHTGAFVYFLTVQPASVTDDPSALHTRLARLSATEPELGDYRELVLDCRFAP
Chain of Macrophage-stimulating protein receptor (Homo sapiens) (Q04912 310-1400 limits assumed): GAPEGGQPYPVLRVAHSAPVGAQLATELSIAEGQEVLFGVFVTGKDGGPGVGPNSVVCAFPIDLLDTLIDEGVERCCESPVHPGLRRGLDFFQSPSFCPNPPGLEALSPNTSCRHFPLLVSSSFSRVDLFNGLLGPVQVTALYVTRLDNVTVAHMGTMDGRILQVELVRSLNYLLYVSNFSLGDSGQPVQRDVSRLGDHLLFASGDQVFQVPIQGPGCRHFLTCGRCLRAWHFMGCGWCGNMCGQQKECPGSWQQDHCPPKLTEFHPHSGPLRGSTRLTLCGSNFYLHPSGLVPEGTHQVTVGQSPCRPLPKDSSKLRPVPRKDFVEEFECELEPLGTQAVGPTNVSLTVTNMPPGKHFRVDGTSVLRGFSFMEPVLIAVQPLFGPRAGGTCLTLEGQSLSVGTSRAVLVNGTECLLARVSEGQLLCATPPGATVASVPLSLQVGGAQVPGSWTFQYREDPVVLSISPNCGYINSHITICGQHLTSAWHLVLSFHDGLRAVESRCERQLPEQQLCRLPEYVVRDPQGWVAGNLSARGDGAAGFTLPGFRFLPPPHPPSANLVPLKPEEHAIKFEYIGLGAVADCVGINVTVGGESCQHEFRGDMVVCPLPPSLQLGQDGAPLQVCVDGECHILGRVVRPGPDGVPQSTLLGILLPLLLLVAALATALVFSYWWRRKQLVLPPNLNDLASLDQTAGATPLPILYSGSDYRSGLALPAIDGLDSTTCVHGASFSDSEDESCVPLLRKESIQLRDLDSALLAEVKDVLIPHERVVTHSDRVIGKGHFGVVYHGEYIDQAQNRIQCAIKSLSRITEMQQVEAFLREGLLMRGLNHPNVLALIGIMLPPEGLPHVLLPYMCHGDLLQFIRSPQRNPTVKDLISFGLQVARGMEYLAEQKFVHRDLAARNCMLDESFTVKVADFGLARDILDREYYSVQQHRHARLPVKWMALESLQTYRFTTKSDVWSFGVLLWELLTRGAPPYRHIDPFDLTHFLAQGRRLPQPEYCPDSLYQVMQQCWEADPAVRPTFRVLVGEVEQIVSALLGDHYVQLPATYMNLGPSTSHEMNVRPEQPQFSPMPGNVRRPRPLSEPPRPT
Assay [3] has the same target. The conditions noted are these: at 1 µM.
The target in assay [4] is Proto-oncogene tyrosine-protein kinase ROS (Homo sapiens) (UniProt P08922). The conditions noted are these: at 0.1 µM.
The target is the same in assay [5]. The conditions noted are these: at 1 µM.
The target of assay [6] is Proto-oncogene tyrosine-protein kinase Src (Homo sapiens) (UniProt P12931). The conditions noted are these: at 0.1 µM.
Chain of Proto-oncogene tyrosine-protein kinase Src (Homo sapiens) (P12931 2-536 limits assumed): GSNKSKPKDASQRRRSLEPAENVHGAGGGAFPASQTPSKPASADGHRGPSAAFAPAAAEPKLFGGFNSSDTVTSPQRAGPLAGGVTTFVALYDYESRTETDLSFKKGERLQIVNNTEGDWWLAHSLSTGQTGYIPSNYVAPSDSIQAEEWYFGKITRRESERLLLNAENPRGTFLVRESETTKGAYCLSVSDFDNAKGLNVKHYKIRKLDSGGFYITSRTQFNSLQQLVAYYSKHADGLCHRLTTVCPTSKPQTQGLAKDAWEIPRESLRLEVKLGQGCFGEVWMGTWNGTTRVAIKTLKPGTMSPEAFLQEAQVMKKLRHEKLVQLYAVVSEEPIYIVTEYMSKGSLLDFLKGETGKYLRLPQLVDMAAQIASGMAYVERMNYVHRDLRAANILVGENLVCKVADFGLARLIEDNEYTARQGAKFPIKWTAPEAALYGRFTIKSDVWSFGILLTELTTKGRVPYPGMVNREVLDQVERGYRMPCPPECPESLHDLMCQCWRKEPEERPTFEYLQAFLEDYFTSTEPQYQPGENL
Assay [7] shares this target. The conditions noted are these: at 1 µM.
For assay [8], the target named is Tyrosine-protein kinase Srms (Homo sapiens) (UniProt Q9H3Y6). The conditions noted are these: at 0.1 µM.
Chain of Tyrosine-protein kinase Srms (Homo sapiens) (Q9H3Y6 whole entry): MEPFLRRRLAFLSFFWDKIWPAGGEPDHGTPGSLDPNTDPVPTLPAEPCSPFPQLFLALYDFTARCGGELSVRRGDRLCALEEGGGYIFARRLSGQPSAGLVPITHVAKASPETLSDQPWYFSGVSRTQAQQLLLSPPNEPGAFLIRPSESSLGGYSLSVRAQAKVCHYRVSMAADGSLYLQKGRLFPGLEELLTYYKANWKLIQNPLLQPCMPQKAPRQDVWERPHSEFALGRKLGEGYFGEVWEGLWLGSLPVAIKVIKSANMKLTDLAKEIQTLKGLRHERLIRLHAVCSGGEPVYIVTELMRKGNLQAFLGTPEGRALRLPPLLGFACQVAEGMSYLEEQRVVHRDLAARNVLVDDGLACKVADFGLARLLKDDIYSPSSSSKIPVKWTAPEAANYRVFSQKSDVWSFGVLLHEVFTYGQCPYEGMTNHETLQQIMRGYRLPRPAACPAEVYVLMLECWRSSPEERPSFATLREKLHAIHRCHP
For assay [9] the target is unchanged. The conditions noted are these: at 1 µM.
The target of assay [10] is Tyrosine-protein kinase SYK (Homo sapiens) (UniProt P43405). The conditions noted are these: at 0.1 µM.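 Further: reported percentages are mean inhibition values for SYK.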

Chain of Proto-oncogene tyrosine-protein kinase receptor Ret (Homo sapiens), P07949 [Y791F] (P07949 whole entry Y791F): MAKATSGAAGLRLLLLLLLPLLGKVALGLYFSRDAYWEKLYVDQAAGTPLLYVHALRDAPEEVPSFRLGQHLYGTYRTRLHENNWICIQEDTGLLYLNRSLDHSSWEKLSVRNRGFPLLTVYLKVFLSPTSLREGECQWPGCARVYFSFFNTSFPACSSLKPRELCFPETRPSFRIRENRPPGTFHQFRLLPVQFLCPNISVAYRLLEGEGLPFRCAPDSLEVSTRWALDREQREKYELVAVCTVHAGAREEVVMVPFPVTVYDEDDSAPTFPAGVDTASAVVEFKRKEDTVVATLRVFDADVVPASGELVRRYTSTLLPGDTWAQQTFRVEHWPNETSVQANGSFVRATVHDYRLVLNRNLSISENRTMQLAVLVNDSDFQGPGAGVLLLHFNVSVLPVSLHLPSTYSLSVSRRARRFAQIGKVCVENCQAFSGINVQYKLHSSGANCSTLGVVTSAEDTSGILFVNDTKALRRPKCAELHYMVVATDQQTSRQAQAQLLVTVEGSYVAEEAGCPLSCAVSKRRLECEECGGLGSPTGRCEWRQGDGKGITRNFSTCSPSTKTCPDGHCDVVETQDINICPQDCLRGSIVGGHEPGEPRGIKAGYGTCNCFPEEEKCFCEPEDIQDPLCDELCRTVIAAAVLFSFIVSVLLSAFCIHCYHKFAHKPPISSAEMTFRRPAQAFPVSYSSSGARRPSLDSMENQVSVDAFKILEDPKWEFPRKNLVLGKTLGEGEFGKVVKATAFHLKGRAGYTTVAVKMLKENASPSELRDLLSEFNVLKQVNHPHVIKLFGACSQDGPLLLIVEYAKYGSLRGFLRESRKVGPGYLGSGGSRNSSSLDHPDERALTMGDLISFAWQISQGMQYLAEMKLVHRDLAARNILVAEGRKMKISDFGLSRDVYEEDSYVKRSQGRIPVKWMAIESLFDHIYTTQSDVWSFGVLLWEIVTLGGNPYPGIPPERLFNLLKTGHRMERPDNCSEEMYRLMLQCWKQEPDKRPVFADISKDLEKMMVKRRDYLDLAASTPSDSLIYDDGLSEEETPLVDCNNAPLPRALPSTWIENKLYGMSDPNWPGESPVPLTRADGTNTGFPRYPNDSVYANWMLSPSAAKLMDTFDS

With `CN1CCC(n2cnc(-c3ccc(F)cc3)c2-c2ccnc(Nc3ccccc3)n2)CC1`, the inhibition in assay [1] was found to be 36.2%; in assay [2], 2.65%; in assay [3], 4%; in assay [4] it was 1.54%; in assay [5], 4%; in assay [6] it was 9.92%. Besides, the inhibition in assay [7] amounted to 11.8%; in assay [8], 1.77%; in [9] it was 3.09%; in assay [10], 1.08%.

Turning to `NC(=O)c1sc(-n2cnc3ccc(C(F)(F)F)cc32)cc1OCc1ccccc1Br`, the inhibition in assay [1] was 11.1%; in assay [2], 4.35%; in assay [3], 5.41%; in assay [4], 3.4%; in assay [5], 9.36%; in assay [6] it was 1.66%. Further, the inhibition in assay [7] is 10.1%; in [8] it was -1.61%; in assay [9], -2.09%; in [10], -5.63%.

Take `FC(F)(F)c1cccc(-c2nn3ncccc3c2-c2ccnc(Nc3ccc4c(c3)OCCO4)n2)c1`: the inhibition was determined as 22.1% in assay [1]; 5.16% in [2]; 4.5% in [3]; 1.05% in [4]; 4.18% in assay [5]; 12.8% in assay [6]. Besides, the inhibition was 47.9% in assay [7], 0.82% in assay [8], 2.59% in assay [9] and 0.9% in assay [10].

As to `CNC(=O)c1cc(-c2ccc(F)cc2)cc(-c2ccc(S(=O)(=O)N3CCCC3)cc2)c1N`, the inhibition in [1] worked out at 2.82%; in assay [2] it was 1.89%; in assay [3] it was 4.58%; in assay [4], 4.64%; in assay [5], 6.55%; in assay [6], 5.46%. The inhibition is 6.17% in [7], 2.11% in assay [8], -2.91% in [9] and -0.29% in assay [10].

On to `COc1cc2ncn(-c3cc(OCc4ccccc4C(F)(F)F)c(C(=O)N(C)C)s3)c2cc1OC`, for which the inhibition was 23.4% in [1]; 1.82% in assay [2]; -1.06% in [3]; 1.8% in assay [4]; 2.67% in assay [5]; 0.91% in assay [6]. In addition, the inhibition in [7] stood at 3.6%; in assay [8], 1.16%; in assay [9], 1.35%; in assay [10] it was 4.44%.

As to `O=C(O[C@H]1CN[C@H](C#Cc2cc3ncnc(Nc4ccc(Cc5ccccc5)cc4)c3s2)C1)N1CCOCC1`, the inhibition in [1] was 4.61%; in assay [2], 2.34%; in [3], 3.27%; in assay [4], -0.61%; in [5], 2.78%; in assay [6], 3.84%. The inhibition is 7.75% in [7], -3.02% in [8], -2.02% in assay [9] and -0.1% in [10].

Take `Cc1cccc(Nc2ncc(-c3ccccc3)o2)c1`: the inhibition was 6.11% in assay [1]; 3.38% in assay [2]; -0.6% in assay [3]; 6.3% in assay [4]; 7.89% in assay [5]; 8.62% in assay [6]. Besides, the inhibition in assay [7] was 19.3%; in assay [8], 0.16%; in assay [9] it was -0.12%; in [10], 1.35%.

Turning to `Fc1ccc(-c2cc(-c3c[nH]nc3-c3ccccn3)ccn2)cc1`, the inhibition in assay [1] was 13.8%; in assay [2] it was 4.71%; in [3], 8.86%; in assay [4], 6.8%; in assay [5], 8.14%; in [6], 0.27%. Further, the inhibition is 9% in [7], -0.96% in assay [8], -1.26% in assay [9] and 0.3% in [10].

Regarding `COc1ccc2c(-c3ccnc(Nc4cccc(OC(F)(F)F)c4)n3)cnn2n1`, the inhibition in assay [1] is 11.9%; in [2], 2.53%; in [3], 9.83%; in assay [4], 11.1%; in [5], 46.5%; in assay [6] it was 5.55%. For the same molecule, the inhibition in [7] was 23.6%; in assay [8] it was -1.28%; in assay [9], 1.58%; in [10], -2.58%.

On to `COc1ccc(-c2nn3ncccc3c2-c2ccnc(Nc3ccc4c(c3)OCCO4)n2)cc1`, for which the inhibition in assay [1] was 56.2%; in assay [2], -3.38%; in [3], 8.88%; in [4], 6.79%; in assay [5] it was 21.9%; in [6], 7.57%. In addition, the inhibition in [7] was 51.7%; in assay [8], 0.02%; in assay [9] it was 0.99%; in assay [10], 1.19%.

As for `CS(=O)(=O)CCNCc1coc(-c2ccc3ncnc(Nc4ccc(OCc5ccccc5)cc4)c3c2)c1`, the inhibition is 8.25% in assay [1]; -5.7% in assay [2]; 2.31% in assay [3]; 4.75% in [4]; 4.27% in assay [5]; 8.85% in assay [6]. In addition, the inhibition in assay [7] came to 10.9%; in assay [8], 3.44%; in [9] it was 3.19%; in [10] it was 2.29%.

Consider `CCc1nn2ncccc2c1-c1ccnc(NC2CC2)n1`, for which the inhibition in [1] came to 6.92%; in assay [2], 6.26%; in [3] it was 6.01%; in [4] it was 4.86%; in assay [5], 5.32%; in assay [6], 6.38%. Besides, the inhibition came out at 7.08% in assay [7], 1.77% in [8], 1.02% in assay [9] and 0.63% in [10].

For the molecule `COC(=O)Nc1nc2ccc(S(=O)(=O)c3ccc(NC(=O)Nc4cc(C(F)(F)F)ccc4F)cc3)cc2[nH]1`, the inhibition is 0.06% in assay [1]; 0.24% in assay [2]; 1.14% in [3]; 2.51% in assay [4]; 3.41% in [5]; 7.41% in assay [6]. The inhibition was 6.38% in assay [7], -0.37% in assay [8], -3.26% in assay [9] and 1.38% in assay [10].

As for `CNC(=O)c1cncc(/C=C/c2ccccc2Cl)c1`, the inhibition was 22.8% in assay [1]; 2.22% in assay [2]; 7.21% in [3]; -2.16% in [4]; 2.7% in [5]; 10.1% in assay [6]. Moreover, the inhibition in assay [7] stood at 7.14%; in assay [8], 1.76%; in [9], 3.3%; in assay [10] it was 7.26%.

In the case of `N#Cc1c(NC(=O)c2ccc(F)cc2)sc2c1CCCC2`, the inhibition in assay [1] came to 7.62%; in assay [2] it was 1.04%; in assay [3], 2.12%; in assay [4], 0.38%; in assay [5] it was 4.13%; in [6] it was 4.79%. For the same molecule, the inhibition in [7] was 1.56%; in [8] it was -1.11%; in assay [9] it was -0.62%; in assay [10], -2.1%.

Take `Fc1ccc(-c2nn3ncccc3c2-c2ccnc(Nc3ccc4c(c3)OCCO4)n2)cc1`: the inhibition in assay [1] was 65.8%; in assay [2], -2.95%; in [3], 4.64%; in assay [4] it was 4.11%; in assay [5] it was 10.9%; in assay [6], 40.2%. The inhibition was 83.9% in [7], -0.06% in [8], 9.83% in [9] and -5.37% in [10].

Regarding `NS(=O)(=O)c1ccc(N/N=C2\C(=O)Nc3ccc4ncccc4c32)cc1`, the inhibition in assay [1] worked out at 77.7%; in assay [2], 2.25%; in [3], 13.3%; in [4], 8.1%; in [5], 35.3%; in [6], 19.3%. The inhibition in [7] was 71.1%; in assay [8], -0.11%; in assay [9], 3.96%; in assay [10], -9.38%.
